# System: PPARa:RXRa (NR concentration 270 nM, RXRa partner concentration 90 nM)
# Experiment: PBM binding z-score (relative to random genomic background probes); higher = stronger binding; sequences stand for … in GC…GCGATTGACAGCGTAGAATGAAGG
# Outline: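 Probes were double-stranded and carried 34-nt variable regions with direct-repeat seeds, single-nucleotide variants, half-site ablations and random human genomic background sequences, printed on custom Agilent 4×180K protein-binding microarrays. Arrays were incubated 1 h with ligand-free nuclear receptor dimers in PBS pH 7.4, 2% milk, 0.02% Triton X-100, 1 mM DTT, 0.2 mg/mL BSA and 0.4 mg/ml salmon testes DNA. Antibodies against each partner (one per run) detected binding, and scanned fluorescence was regression-normalized. Binding z-scores use the random background probes as reference.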
row,Sequence,PBM binding z-score
1,ATCTCTAGGTGAAGTTCAGTGAAAGATCGATAGA,1.88
2,CCGACTGGGGCAGAAAGTTTACCATACCATCCGG,-0.213
3,ACAGACAGGTGATGAAGGTAACTAAGGCTATCAT,0.196
4,GCATGTAGATCAAGGTTAAGAAAGACTAAGCTAA,1.47
5,TCTTGTAGATCAACAGGAGGTCAAGAAAGATCGA,3.71
6,CTTGCTAGGTCAATGGTCAGCTAAAGCAGCTCGC,3.41
7,TCGAGTAGGTTCGTCGGGGCATTCAGCCAACATA,0.757
8,ATCTCTGGGTAACAAGTTCAGTGAAAGAGAGGAC,1.7
9,TAGCCCAGGTCAGATCGGGCCAGTATACGCTATA,1.86
10,TGTCAAAGTTCAATGGTAACGTAAGTATCCACAC,4.31
11,CGAACGAGGGCATGAGTTGATAGCAAATGCCGAT,1.71
12,CGTCCAAGGTCATAGGAGGTCAGGGAAGACAGAT,6.17
13,GCTGCTTGGTCAACTGATGGTCAGCTAAAGCTCG,-0.414
14,ATCTCTAGGAAACCAAGTTCAGTGAATGCCGAAC,0.151
15,CCTGCTAGGTCATGGTCATCTAATCTACAGTATG,3.6
16,TAGCCTATGTCATTGGGCCAGTATAGTACGCATC,0.0352
17,CGAACTAGGTCAGAACAGGACACTGAAGGATGAT,3.15
18,GCTCGGAGGACAAGGTCAGATCTTTGTCCGTAGA,2.68
19,AGAATGAGGTTATTACGATCAGGGAATTGCGGTC,2.66
20,TCATATACGTAAAAGGTGAAAGTCGGTGTGGTAA,2.81

row,Sequence,PBM binding z-score
1,CCTAGTGGGCCACGAAAGGTCATTGATTCAGTGA,4.7
2,TCTTGTAGTTCAATAGAGGTTAAGAAAGTGCGCT,2.28
3,ACAGACAGGTGATAAAGGTAACTCAGGCTATCAT,0.763
4,CCTACTGGGTCATCAGGTCATTGATATCAACGTT,4.86
5,TCATCTAGGTAAAAGGTGAAAGTCGGTGTGGTAA,5.64
6,CAGCCTAGGTCAGGCCCAGTATAGGAGGAACGTT,1.45
7,AATACAGGGTCATCGTAAGCCAGAGTACGCACAG,6.1
8,CCTACTGGGCCACGAACGGTCATTGATTCAGTGA,0.858
9,GCGACTTGGGCAAAGCAGGTTACCATAAGGTTGG,0.243
10,TCTAGTAGGTTAGTCGGGGCATTCAGCCAACATA,1.9
11,AGAACGAGGGCACGCTCAGTTGATAGCAGAGTAG,2.06
12,CGTACTAGGTCATTGACAGGACAGTGAATAGTAA,4.07
13,ATCGAAAGGTCGAGGTGAGCATAGAGAAAGGGAA,4.61
14,TCATATAGGTAAAGGTGCAAGTCGAACGATATGA,2.77
15,TCTAGTTGGTCACGGAGGTCACTCACGACGGGTA,3.15
16,GCGACTGGGGCATAAGCAGGTTACCATAACTTAA,1.24
17,AATACAGGCTCATCGTAGGCCAGAGTACGCACAG,-0.569
18,CGTACAAGGTCAGCAGGTCAGTGAAAGCGACGTG,5.32
19,ACAGACAGGTGAGTGAAGGGAACTCAGCTGGACG,-0.171
20,CCTACTGGGCCAAAAAGGTCCTTGATGCCGATAA,0.631
